Source: PubChem BioAssay (NCATS)
Results filed as inconclusive are left out. Calls of active or inactive are those of the source. The call rests on the fitted dose curve; in most records, active means well fitted curve in the direction sought with a large enough effect; inconclusive means small, poorly fitted or top-dose-only effect, or another doubt; inactive means no such curve, though single readings can be large; an effect the other way counts as inactive or inconclusive.

Test: qHTS for Activators of Parkin Expression: LOPAC Validation Assay (NLuc Reporter) (AID 720572; further: potency means the concentration at half of the fitted maximal effect;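 on activation: 0% = DMSO and 100% = positive control compound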)
Details: Parkin promoter NanoLuc reporter cells, luminescence; series mostly up to 46.1 µM; activation: at the top concentration
How it was run: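 Neuronal line stably carrying a FLuc/NLuc coincidence reporter under the Parkin promoter, seeded 24 h, then dosed in 7-point series for 24 h at 37 C. NLuc luminescence read after FLuc; normalized to DMSO and positive control (100%).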

SMILES	activation	Potency
CC(C)NNC(=O)c1ccncc1	-1.47% (inactive)	–
COC(=O)C1=C(C)NC(C)=C(C(=O)OCCN(C)Cc2ccccc2)C1c1cccc([N+](=O)[O-])c1 (stereo not given)	–	16400 nM (active)
OCCN1CCN(CCCN2c3ccccc3C=Cc3ccccc32)CC1	-3.8% (inactive)	–
CN(C(=O)CCCOc1ccc2[nH]c(=O)ccc2c1)C1CCCCC1	1.98% (inactive)	–
CC(C)(C)NCC(O)c1cc(O)cc(O)c1 (stereo not given)	4.68% (inactive)	–
CCCOc1ccccc1-c1nc2n[nH]nc2c(=O)[nH]1	16.3% (inactive)	–
CC(=O)Oc1cc(C(C)C)c(OCCN(C)C)cc1C	-0.23% (inactive)	–
CCCCNc1ccc(C(=O)OCCN(C)C)cc1	-2.92% (inactive)	–
CC(C)[N+](C)(CCOC(=O)C1c2ccccc2Oc2ccccc21)C(C)C	-1.47% (inactive)	–
Nc1c2c(nc3ccccc13)CCCC2O (stereo not given)	-3.31% (inactive)	–
COCCOC(=O)C1=C(C)NC(C)=C(C(=O)OC(C)C)C1c1cccc([N+](=O)[O-])c1 (stereo not given)	–	2060 nM (active)
CN1C[C@H](C(=O)N[C@]2(C)O[C@@]3(O)[C@@H]4CCCN4C(=O)[C@H](Cc4ccccc4)N3C2=O)C[C@@H]2c3cccc4[nH]cc(c34)C[C@H]21	-4.59% (inactive)	–
CC(C(=O)O)c1ccc(CC2CCCC2=O)cc1 (stereo not given)	3.07% (inactive)	–
CCCN(CCC)C(=O)C(CCC(=O)O)NC(=O)c1ccccc1 (stereo not given)	3.14% (inactive)	–
O=C(O)CP(=O)(O)O	-1.52% (inactive)	–
CN(C)CCOC(=O)COc1ccc(Cl)cc1	1.19% (inactive)	–
Cc1ccc(=O)n(-c2ccccc2)c1	-2.35% (inactive)	–
C[n+]1cc2c3c(ccc2c2ccc4cc5c(cc4c21)OCO5)OCO3	-25.2% (inactive)	–

SMILES	activation	Potency
CCOC(=O)C1=C(C)NC(C)=C(C(=O)OC)C1c1cccc([N+](=O)[O-])c1 (stereo not given)	–	1460 nM (active)
N[C@@H](COP(=O)(O)O)C(=O)O	-3.01% (inactive)	–
COC(=O)[C@@H](N)Cc1ccc(O)c(O)c1	2.67% (inactive)	–
CCOC(=O)C1=C(C)NC(C)=C(C(=O)OC)C1c1cccc(Cl)c1Cl (stereo not given)	–	2590 nM (active)
Cc1ccc(Cl)c(Nc2ccccc2C(=O)O)c1Cl	11.6% (inactive)	–
COCCCC/C(=N\OCCN)c1ccc(C(F)(F)F)cc1	-2.18% (inactive)	–
CCN1CCc2nc(N)oc2CC1	4.17% (inactive)	–
CCC(=O)c1ccc2c(c1)N(CCCN(C)C)c1ccccc1S2	-6.92% (inactive)	–
O=C(CCCN1CCC(O)(c2cccc(C(F)(F)F)c2)CC1)c1ccc(F)cc1	-5.71% (inactive)	–
CC(N=C(NC#N)Nc1ccncc1)C(C)(C)C (stereo not given)	-0.42% (inactive)	–
CNCCC(Oc1ccccc1OC)c1ccccc1 (stereo not given)	-2.34% (inactive)	–
NC(N)=N/N=C/c1c(Cl)cccc1Cl	-10.7% (inactive)	–
CNCCCN1c2ccccc2CCc2ccccc21	-3.32% (inactive)	–
CCN(CC)CCCN(c1ccccc1)C1Cc2ccccc2C1	7.94% (inactive)	–
OC(CCN1CCCCC1)(c1ccccc1)C1CCCCC1 (stereo not given)	-2.39% (inactive)	–
CCn1ccnc1CC1COc2ccccc2O1 (stereo not given)	-2.23% (inactive)	–
CN/C(=C\[N+](=O)[O-])NCCSCc1ccc(CN(C)C)o1	0.839% (inactive)	–

Test: qHTS for Activators of Parkin Expression: LOPAC Validation Assay (FLuc Reporter) (AID 720573;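 further: 0% = DMSO and 100% = positive control compounds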)
Details: Cell line, PRKN promoter firefly luciferase reporter, vehicle wells = 0, positive control = 100%; series mostly up to 46.1 µM; activation: at the top concentration
How it was run: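 Readout is FLuc luminescence from neuronal reporter cells (Parkin promoter, FLuc plus NLuc) after 24 h compound exposure in dose response. Values normalized to neutral DMSO and positive-control compounds.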

SMILES	activation
CC(C)NNC(=O)c1ccncc1	-7.17% (inactive)
COC(=O)C1=C(C)NC(C)=C(C(=O)OCCN(C)Cc2ccccc2)C1c1cccc([N+](=O)[O-])c1 (stereo not given)	-12.4% (inactive)
OCCN1CCN(CCCN2c3ccccc3C=Cc3ccccc32)CC1	-7.54% (inactive)
CN(C(=O)CCCOc1ccc2[nH]c(=O)ccc2c1)C1CCCCC1	8.13% (inactive)
CC(C)(C)NCC(O)c1cc(O)cc(O)c1 (stereo not given)	-4.74% (inactive)
CCCOc1ccccc1-c1nc2n[nH]nc2c(=O)[nH]1	3.1% (inactive)
CC(=O)Oc1cc(C(C)C)c(OCCN(C)C)cc1C	-2.83% (inactive)
CCCCNc1ccc(C(=O)OCCN(C)C)cc1	4.71% (inactive)
CC(C)[N+](C)(CCOC(=O)C1c2ccccc2Oc2ccccc21)C(C)C	0.221% (inactive)
Nc1c2c(nc3ccccc13)CCCC2O (stereo not given)	0.754% (inactive)
COCCOC(=O)C1=C(C)NC(C)=C(C(=O)OC(C)C)C1c1cccc([N+](=O)[O-])c1 (stereo not given)	-10.3% (inactive)
CN1C[C@H](C(=O)N[C@]2(C)O[C@@]3(O)[C@@H]4CCCN4C(=O)[C@H](Cc4ccccc4)N3C2=O)C[C@@H]2c3cccc4[nH]cc(c34)C[C@H]21	-14.8% (inactive)
CC(C(=O)O)c1ccc(CC2CCCC2=O)cc1 (stereo not given)	-6.91% (inactive)
CCCN(CCC)C(=O)C(CCC(=O)O)NC(=O)c1ccccc1 (stereo not given)	-6.64% (inactive)
O=C(O)CP(=O)(O)O	-12.7% (inactive)
CN(C)CCOC(=O)COc1ccc(Cl)cc1	-1.8% (inactive)
Cc1ccc(=O)n(-c2ccccc2)c1	3.55% (inactive)
C[n+]1cc2c3c(ccc2c2ccc4cc5c(cc4c21)OCO5)OCO3	-48.9% (inactive)

SMILES	activation
CCOC(=O)C1=C(C)NC(C)=C(C(=O)OC)C1c1cccc([N+](=O)[O-])c1 (stereo not given)	-25.2% (inactive)
N[C@@H](COP(=O)(O)O)C(=O)O	-0.629% (inactive)
COC(=O)[C@@H](N)Cc1ccc(O)c(O)c1	-24.8% (inactive)
CCOC(=O)C1=C(C)NC(C)=C(C(=O)OC)C1c1cccc(Cl)c1Cl (stereo not given)	2.76% (inactive)
Cc1ccc(Cl)c(Nc2ccccc2C(=O)O)c1Cl	-15.8% (inactive)
COCCCC/C(=N\OCCN)c1ccc(C(F)(F)F)cc1	-1.41% (inactive)
CCN1CCc2nc(N)oc2CC1	0.854% (inactive)
CCC(=O)c1ccc2c(c1)N(CCCN(C)C)c1ccccc1S2	-18.6% (inactive)
O=C(CCCN1CCC(O)(c2cccc(C(F)(F)F)c2)CC1)c1ccc(F)cc1	-9.67% (inactive)
CC(N=C(NC#N)Nc1ccncc1)C(C)(C)C (stereo not given)	-8.52% (inactive)
CNCCC(Oc1ccccc1OC)c1ccccc1 (stereo not given)	0.909% (inactive)
NC(N)=N/N=C/c1c(Cl)cccc1Cl	-15% (inactive)
CNCCCN1c2ccccc2CCc2ccccc21	-11.4% (inactive)
CCN(CC)CCCN(c1ccccc1)C1Cc2ccccc2C1	-14.2% (inactive)
OC(CCN1CCCCC1)(c1ccccc1)C1CCCCC1 (stereo not given)	-7.17% (inactive)
CCn1ccnc1CC1COc2ccccc2O1 (stereo not given)	11.7% (inactive)
CN/C(=C\[N+](=O)[O-])NCCSCc1ccc(CN(C)C)o1	-10.5% (inactive)
